Results filed as inconclusive are left out. Where a call stands in place of a potency, no number is given. Active and inactive are the calls of the source. The call rests on the fitted dose curve; in most records, active means well fitted cell-killing curve with a large enough effect in the repeat runs; inconclusive means weak or mixed curves, or effect the other way; inactive means flat fitted curve, though single readings scatter.
What was measured:
[1] = cAMP Responsive Elements (CRE) small molecule antagonists, cell-based qHTS assay: qHTS cell viability counter screen (AID 2060913); details: CRE-bla HEK293T viability, CellTiter-Glo luminescence, 5 h; series mostly up to 92.4 µM; further: nearly all actives have a fitted effect of over 40% in size
In short: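 Steps: cells plated and held 18 hrs at 37 C/5% CO2; compounds and NKH477 (0.25 uM final) added; 3 hrs incubation; reporter substrate read; CellTiter-Glo added to measure cytotoxicity by luminescence.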

[2] = cAMP Responsive Elements (CRE) small molecule agonists, cell-based qHTS assay: qHTS cell viability counter screen (AID 2060914); details: CRE-bla HEK293T viability, CellTiter-Glo luminescence, 5 h; series mostly up to 92.4 µM;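 further: viability read after 3 h of compound exposure; nearly all actives have a fitted effect of over 50% in size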
In short: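 CRE-bla HEK 293T cells, plated 18 h at 37 °C, were exposed to compounds for 3 h at 37 °C/5% CO2. Viability was then measured in the same wells by CellTiter-Glo luminescence after 30 min at room temperature.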
Potency means the concentration at half of the fitted maximal effect.

| SMILES | Potency [1] | Potency [2] |
| --- | --- | --- |
| CC[N+](CC)(CC(=O)Nc1c(C)cccc1C)Cc1ccccc1 (tested in a mixture with another compound) | inactive | inactive |
| C/C=C/C(=O)C1=C(C)CCCC1(C)C | inactive | inactive |
| C=CC(=O)CCCCC | inactive | inactive |
| O=S(=O)(O)c1ccc(N=Nc2c(O)ccc3cc(S(=O)(=O)O)ccc23)cc1 | inactive | inactive |
| Cc1ncc([C@@H](CCCCCCc2ccc3c(n2)NCCC3)CC(=O)O)cn1 | inactive | inactive |
| CC/C=C1/OC(=O)c2ccccc21 | inactive | inactive |
| O=C(CS(=O)Cc1ccco1)NC/C=C\COc1cc(CN2CCCCC2)ccn1 (stereo not drawn) | inactive | inactive |
| CCCCOC(=O)CC | inactive | inactive |
| CCOC(=O)/C=C\C(=O)OCC | inactive | inactive |
| OCCN(CCO)c1ccccc1 | inactive | inactive |
| CCCCC(CC)COC(=O)c1ccccc1 (stereo not drawn) | inactive | inactive |
| CCCCCCCC[N+](CCCCCCCC)(CCCCCCCC)CCCCCCCC | 19.3 µM (active) | 30.6 µM (active) |
| CN(C)CCN(Cc1cccs1)c1ccccn1 | inactive | inactive |
| CCCCCCCCCC(=O)O | inactive | inactive |
| Cc1ncc(CSSCc2cnc(C)c(O)c2CO)c(CO)c1O | inactive | inactive |
| O=C(c1ccccc1)c1cc(Cl)ccc1O | inactive | inactive |
| O=C(O)c1ccccc1C(=O)OCc1ccccc1 | inactive | inactive |
| CCN=C1C=CC(=C(c2ccc(N(CC)CC)cc2)c2ccc(N(CC)CC)cc2)c2ccccc21 | 48.3 µM (active) | 30.5 µM (active) |
| N[C@@H](Cc1cc(I)c(Oc2ccc(O)c(I)c2)c(I)c1)C(=O)O | inactive | inactive |
| O=C(CCCCC(=O)Nc1c(I)cc(I)c(C(=O)O)c1I)Nc1c(I)cc(I)c(C(=O)O)c1I | inactive | inactive |
| CCCNC(=O)NS(=O)(=O)c1ccc(Cl)cc1 | inactive | inactive |
| O=C(O)CNC(=O)CNC(=O)CNC(=O)CSC(=O)c1ccccc1 | inactive | inactive |
| OC[C@H](Cc1cccc(O)c1)[C@H](CO)Cc1cccc(O)c1 | inactive | inactive |
| CC(C)(C)NCC(O)COc1cccc2c1C[C@H](O)[C@H](O)C2 (stereo partly drawn) | inactive | inactive |
| O=C(O)CSCC(=O)NC1CCSC1=O (stereo not drawn) | inactive | inactive |
| O=C(CCCl)NCCc1ccccc1 | inactive | inactive |

| SMILES | Potency [1] | Potency [2] |
| --- | --- | --- |
| C=COC(=O)C(C)(CC)CCC(C)C (stereo not drawn) | inactive | inactive |
| c1cc(-c2ccncc2)ccn1 | inactive | inactive |
| COc1ccc(NC(=O)CC(C)=O)cc1 | inactive | inactive |
| Cc1cc(O)cc2c1O[C@](C)(CCC[C@H](C)CCC[C@H](C)CCCC(C)C)CC2 | inactive | inactive |
| CC(=O)OC(C)=O | inactive | inactive |
| C=C(C)C(=O)OCC(C)O (stereo not drawn) | inactive | inactive |
| CCCCCCC(C)(C)S | inactive | inactive |
| CCCCCCCCC=O | inactive | inactive |
| COC(=O)C1=C(C)NC(C)=C(C(=O)OC(C)C)C1c1cccc2nonc12 (stereo not drawn) | inactive | inactive |
| CC(C)CCC(=O)CCC(C)C | inactive | inactive |
| O=S(=O)(O)c1ccc2cc(O)ccc2c1 | inactive | inactive |
| CC(=O)OCC(=O)[C@@]1(O)CCC2C3CCC4=CC(=O)CC[C@]4(C)C3[C@@H](O)C[C@@]21C (stereo partly drawn) | inactive | inactive |
| CC[N+](C)(C)c1cccc(O)c1 | inactive | inactive |
| COc1ccnc2c1CCCCC2S(=O)c1nc2ccccc2[nH]1 (stereo not drawn) | inactive | inactive |
| CO[Si](CCC1CCC2OC2C1)(OC)OC (stereo not drawn) | inactive | inactive |
| CC1(C)Cc2cccc(N)c2O1 | inactive | inactive |
| N#Cc1ccc(CC(=O)c2cccc(C(F)(F)F)c2)cc1 | inactive | inactive |
| CC(O)C1CCCCC1 (stereo not drawn) | inactive | inactive |
| CCCCCCCOC(=O)c1ccc(O)cc1 | inactive | inactive |
| O=C1CCCC(=O)C1 | inactive | inactive |
| C=CC(C)(CCC=C(C)C)OC=O (stereo not drawn) | inactive | inactive |
| NC(=O)CC[C@@H]1NC(=O)[C@H](Cc2ccccc2)NC(=O)[C@H](Cc2ccc(O)cc2)NC(=O)CCSSC[C@@H](C(=O)N2CCC[C@H]2C(=O)N[C@@H](CCCN=C(N)N)C(=O)NCC(N)=O)NC(=O)[C@H](CC(N)=O)NC1=O | inactive | inactive |
| C[Si]1(C)O[Si](C)(C)O[Si](C)(C)O[Si](C)(C)O[Si](C)(C)O1 | inactive | inactive |
| O=C(O)c1cccc(Cl)c1Cl | inactive | inactive |
| CCCC(C)C(=O)OCC (stereo not drawn) | inactive | inactive |
| c1cnc(N2CCN(Cc3ccc4c(c3)OCO4)CC2)nc1 | inactive | inactive |

| SMILES | Potency [1] | Potency [2] |
| --- | --- | --- |
| O=Cc1ccccc1O | inactive | inactive |
| CC(C)Cn1cnc2c1c(=O)n(C)c(=O)n2C | inactive | inactive |
| Nc1cc(S(=O)(=O)O)ccc1O | inactive | inactive |
| C/C(=C\C(C)CC(C)CC(C)C)C1CC(=O)OC1=O (stereo not drawn) | inactive | inactive |
| Nc1nccs1 | inactive | inactive |
| Oc1ccc(Nc2ccccc2)cc1 | inactive | inactive |
| COc1cc(C)c(Cc2cnc(N)nc2N)cc1OC | inactive | inactive |
| CCCCC/C=C\C/C=C\CCCCCCCC(=O)NC(C)c1ccccc1 (stereo not drawn) | inactive | inactive |
| CCO[C@@H]1O[C@H](C(COCc2ccccc2)OCc2ccccc2)[C@H](OCc2ccccc2)[C@H]1O (stereo partly drawn) | inactive | inactive |
| Nc1cccc(C(F)(F)F)c1 | inactive | inactive |
| CCCCC/C=C\C/C=C\CCCCCCCC(=O)O | inactive | inactive |
| Nc1cc(C(Cl)=C(Cl)Cl)c(S(N)(=O)=O)cc1S(N)(=O)=O | inactive | inactive |
| CCCC/C=C\CCCCCCCCCC=O | inactive | inactive |
| CCCCN(CCCC)CCCCCCN(CCCC)CCCC | inactive | inactive |
| CCCCCCCCCCCCC(=O)O | inactive | inactive |
| OC[C@H]1O[C@@H](Oc2ccc(O)cc2)[C@H](O)[C@@H](O)[C@@H]1O | inactive | inactive |
| CC[N+]1(CC)CCC(=C(c2ccccc2)c2ccccc2)C1C (stereo not drawn) | inactive | inactive |
| CCn1nc(C)c2c1C(=O)NCC(c1ccc(O)cc1)=N2 | inactive | inactive |
| Cc1cc(O)c(C(C)(C)C)cc1C(C)(C)C | 43.3 µM (active) | 48.6 µM (active) |
| C/C=C/C(=O)C1=C(C)C=CCC1(C)C | inactive | inactive |
| Cc1ccc(C)o1 | inactive | inactive |
| CCc1ccc(CCOc2ccc(CC3SC(=O)NC3=O)cc2)nc1 (stereo not drawn) | inactive | inactive |
| CC(C)(C)Cl | inactive | inactive |
| CCOC(=O)OC(=O)OCC | inactive | inactive |
| CCOC(=O)CC1(C)OCC(C)O1 (stereo not drawn) | inactive | inactive |
| O=S(=O)(Oc1ccc(Cl)cc1Cl)c1ccccc1 | inactive | inactive |

| SMILES | Potency [1] | Potency [2] |
| --- | --- | --- |
| Cc1cnc(C)c(C)n1 | inactive | inactive |
| Cl/C(=C\n1cncn1)c1ccc(Cl)cc1Cl | inactive | inactive |
| COc1ccc(Cl)cc1C(=O)NCCc1ccc(S(=O)(=O)NC(=O)NC2CCCCC2)cc1 | inactive | inactive |
| O=C(Nc1ccccc1)c1ccccc1O | inactive | inactive |
| O=C(O)c1cccc(C(F)(F)F)c1 | inactive | inactive |
| CS(=O)(=O)c1ccc([C@@H](O)[C@@H](CF)NC(=O)C(Cl)Cl)cc1 | inactive | inactive |
| C=CCOCC(CO)(COCC=C)COCC=C | inactive | inactive |
| CCN(CC)C(C)=O | inactive | inactive |
| OC[C@H]1O[C@@H](O[C@@H]2[C@@H](CO)O[C@](O)(CO)[C@H]2O)[C@H](O)[C@@H](O)[C@H]1O | inactive | inactive |
| O=C(CCCCCCCCc1cccnc1)N1CCC(C=C(c2ccccc2)c2ccccc2)CC1 | inactive | inactive |
| CC(C)CCCCCOC(=O)CCCCC(=O)OCCCCCC(C)C | inactive | inactive |
| CNS(=O)(=O)c1cc(C(=O)N2CCC(CCN3C4CCC3CC(n3c(C)nc5ccccc53)C4)(c3cccc(F)c3)CC2)c(Cl)cc1F (stereo not drawn) | inactive | inactive |
| CC(O)C(CO)C(C)O (stereo not drawn) | inactive | inactive |
| S=C(NC1CCCCC1)NC1CCCCC1 | inactive | inactive |
| CC(C)=CCC/C(C)=C/CC/C(C)=C/CO | inactive | inactive |
| O=C(O)CNC(=O)c1ccccc1I | inactive | inactive |
| OCCNCCO | inactive | inactive |
| NS(=O)(=O)c1cc(C(=O)NN2C[C@H]3[C@H]4CCC(C4)[C@H]3C2)ccc1Cl | inactive | inactive |
| COc1cc2nc(N3CCN(C(=O)C4COc5ccccc5O4)CC3)nc(N)c2cc1OC (stereo not drawn) | inactive | inactive |
| Oc1cc(Cl)cc(Cl)c1Cl | 55.8 µM (active) | inactive |
| Cc1ccc(N(CC2=NCCN2)c2cccc(O)c2)cc1 | inactive | inactive |
| O=C(O)c1cccc([N+](=O)[O-])c1 | inactive | inactive |
| CC(C)(c1ccccc1)c1ccc(Nc2ccc(C(C)(C)c3ccccc3)cc2)cc1 | inactive | inactive |
| Cn1c(=O)cc(Oc2ccc(F)cc2F)c2cnc(NCC(C)(C)O)nc21 | inactive | inactive |
| CCn1nc(Cc2ccccc2)cc1C1CCN(C[C@H]2C[C@H](N(C)[C@@H](C(=O)O)C(C)C)C[C@@H]2c2cccc(F)c2)CC1 | inactive | inactive |
| NC(=O)N1c2ccccc2CC(=O)c2ccccc21 | inactive | inactive |

From PubChem BioAssay (Tox21)
